# Measurements as given in PubChem BioAssay.
# Unmarked numbers belong to inactive results. Some of the results follow. Active and inactive are the calls of the source.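 Rule for the calls, unless noted: active = inhibition above the hit cutoff set in the earlier primary screen (cut at about 27% in these data); inactive = the rest.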
# Experiments:
# [1] = target: Protein phosphatase methylesterase 1 (Homo sapiens) (UniProt Q9Y570); test: human PME-1 methylesterase inhibition confirmation – biochemical, fluorescence polarization, FP-Rh probe, triplicate (AID 2171); conditions: recombinant PME-1, FP-Rh probe fluorescence polarization; at 5.9 µM; active compounds read high;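 note: 0% = enzyme with DMSO and 100% = wells lacking PME-1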
# [2] = target: Bcl-2-like protein 1 (Homo sapiens) (UniProt Q07817); test: Bcl-xL BH3-peptide displacement, hit confirmation – biochemical, fluorescence polarization, counter-screen for MCL1 inhibitor project (AID 2166;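 active = inhibition above a cutoff equal to the mean inhibition of all tested compounds plus 3 SD, cut at about 30% in these data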); conditions: GST-Bcl-xL / FITC-Bim BH3 peptide FP binding; at 10.9 µM; active compounds read high
# [3] = target: Induced myeloid leukemia cell differentiation protein Mcl-1 (Homo sapiens) (UniProt Q07820); test: MCL1-BIM peptide interaction disruptors – biochemical, fluorescence polarization, triplicate, confirmation (AID 2168;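 active = inhibition above the average of all tested compounds plus 3 SD, cut at about 40% in these data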;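 note: 0% = DMSO wells and 100% = unlabeled Bim-BH3 control peptide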); conditions: GST-MCL1 / FITC-Bim-BH3 fluorescence polarization; at 10.9 µM; active compounds read high
# [4] = StAR promoter reporter inhibitors, counter-screen for LRH-1 inverse agonist project, cell-based, luminescence, high throughput (AID 651611; in the data active = inhibition above about 28%); conditions: StAR promoter luciferase reporter counterscreen, at 3.6 µM, active compounds read high
# [5] = target: Nuclear receptor subfamily 5 group A member 2 (Homo sapiens) (UniProt O00482); test: NR5A2 activity suppression in reporter cells – cell-based, luminescence, confirmation (AID 651613; in the data active = inhibition above about 42%;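 note: HEK293T cells co-transfected with LRH-1 and StAR promoter luciferase reporter; 0% = vehicle wells and 100% = parental cells lacking receptor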); conditions: cell-based LRH-1 luciferase reporter, inverse agonism; at 3.6 µM; active compounds read high
# [6] = target: Steroidogenic factor 1 (Homo sapiens) (UniProt Q13285); test: inverse agonism at SF1 nuclear receptor – cell-based, luminescence, high throughput, counter-screen for LRH-1 inverse agonist project (AID 651614; in the data active = inhibition above about 44%;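 note: cells cotransfected with StAR promoter reporter and SF1 expression vector; 0% = vehicle on cells with receptor and 100% = vehicle on cells lacking receptor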); conditions: cell-based SF1 luciferase reporter, at 3.6 µM, active compounds read high
# [7] = compounds suppressing VP16-driven luciferase signal – cell-based, luminescence, high throughput, counter-screen for LRH-1 inverse agonist project (AID 651615; in the data active = inhibition above about 33%); conditions: Gal4-VP16 luciferase reporter cells, at 3.6 µM, active compounds read high
# [8] = reduced OD of T4-infected AddAB+ E. coli – absorbance, E. coli V3065, T4 phage, triplicate, AddAB inhibitor project, confirmation (AID 488942;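 active = mean inhibition above a set limit taken from the earlier primary screen, cut at about 13% in these data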;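 note: higher means less bacterial growth since AddAB block lets phage replicate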); conditions: E. coli V3065 expressing H. pylori AddAB, at 11.9 µM, active compounds read high, T4 phage with gene 2 nonsense mutations
# [9] = reduced OD of phage-infected RecBCD+ V66 E. coli – absorbance, mutant T4 phage, counter-screen for AddAB inhibitor project (AID 488955;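 active = mean inhibition above the mean of solvent-only control wells plus 3 SD, cut at about 4% in these data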;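 note: optical density read after an 18 h incubation at 37 °C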); conditions: OD growth, at 11.9 µM, active compounds read high
# [10] = bacterial growth inhibitors – absorbance, counter-screen for AddAB inhibitor project, confirmation (AID 488956; in the data active = inhibition above about 25%); conditions: bacterial viability, absorbance (AddAB counterscreen); at 11.9 µM; active compounds read high
# [11] = reduced OD of V66 E. coli with T4 gene 2 phage – absorbance, RecBCD inhibitor project, confirmation (AID 651982;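 active = mean inhibition over triplicates exceeding the hit threshold derived in the original primary screen, cut at about 11% in these data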); conditions: E. coli V66 + T4 2- phage, growth OD; at 11.9 µM; active compounds read high
# [12] = bacterial growth inhibition – absorbance, high throughput, counter-screen for RecBCD inhibitor project (AID 651983; in the data active = inhibition above about 20%;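 note: E. coli strain V66 grown with compound alone and no phage infection; 0% = bacteria with DMSO vehicle only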); conditions: E. coli viability, absorbance (OD) growth; at 11.9 µM; active compounds read high
# [13] = reduced optical density, T4-challenged addAB+ bacteria – absorbance, E. coli V3065, T4 phage, counter-screen for RecBCD inhibitor project, confirmation (AID 651984;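 active = mean inhibition above the solvent-only control wells' mean plus 3 SD, cut at about 22% in these data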;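 note: higher means less bacterial growth from phage killing when AddAB is blocked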); conditions: E. coli expressing H. pylori AddAB + T4 phage, OD growth; at 11.9 µM; active compounds read high; gene 2 mutant T4, recBCD-deleted host
# [14] = BSA probe fluorescence interference – biochemical, TAMRA-labeled BSA, counter-screen for TCR-CD3 interaction inhibitor project (AID 652035; in the data active = inhibition above about 23%;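 note: 0% = buffer low control and 100% = reference high control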); conditions: TAMRA-labeled BSA probe fluorescence counterscreen; at 9.4 µM; active compounds read high
# [15] = tested on: T-cell receptor (TCR)-CD3 interaction, human; test: blockers of TCR binding to CD3 – biochemical, fluorescence, TAMRA-labeled TCR probe, confirmation (AID 652036; in the data active = inhibition above about 19%); conditions: TAMRA-labeled TCR probe fluorescence binding assay; at 9.4 µM; active compounds read high
# Sequence of Protein phosphatase methylesterase 1 (Homo sapiens) (Q9Y570 whole entry, looked up): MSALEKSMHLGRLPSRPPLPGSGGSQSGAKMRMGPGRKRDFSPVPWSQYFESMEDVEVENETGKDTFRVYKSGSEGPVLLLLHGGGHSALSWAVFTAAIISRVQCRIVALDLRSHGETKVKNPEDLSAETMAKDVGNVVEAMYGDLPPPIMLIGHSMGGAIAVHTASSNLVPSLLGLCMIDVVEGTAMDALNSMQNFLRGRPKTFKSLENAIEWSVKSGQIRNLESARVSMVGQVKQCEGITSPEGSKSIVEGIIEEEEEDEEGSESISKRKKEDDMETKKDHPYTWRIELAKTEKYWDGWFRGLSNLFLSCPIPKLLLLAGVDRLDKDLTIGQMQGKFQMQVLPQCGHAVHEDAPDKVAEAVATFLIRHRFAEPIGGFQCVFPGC
# Sequence of Bcl-2-like protein 1 (Homo sapiens) (Q07817 whole entry, looked up): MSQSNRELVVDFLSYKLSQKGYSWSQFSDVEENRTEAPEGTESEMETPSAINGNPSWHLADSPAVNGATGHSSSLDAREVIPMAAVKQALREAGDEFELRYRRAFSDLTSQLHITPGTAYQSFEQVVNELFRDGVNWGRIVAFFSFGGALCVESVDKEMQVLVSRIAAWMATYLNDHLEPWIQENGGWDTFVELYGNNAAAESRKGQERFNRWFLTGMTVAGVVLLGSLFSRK
# Sequence of Induced myeloid leukemia cell differentiation protein Mcl-1 (Homo sapiens) (Q07820 whole entry, looked up): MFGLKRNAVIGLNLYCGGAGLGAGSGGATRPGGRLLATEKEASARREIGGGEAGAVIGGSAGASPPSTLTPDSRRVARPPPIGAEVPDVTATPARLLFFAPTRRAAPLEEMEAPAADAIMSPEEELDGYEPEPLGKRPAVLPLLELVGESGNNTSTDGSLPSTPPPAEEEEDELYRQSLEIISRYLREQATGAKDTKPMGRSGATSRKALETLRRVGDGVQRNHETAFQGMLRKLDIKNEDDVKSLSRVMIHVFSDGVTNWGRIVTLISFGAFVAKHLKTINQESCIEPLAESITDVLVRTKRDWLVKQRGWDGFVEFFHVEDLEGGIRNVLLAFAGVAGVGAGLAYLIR
# Sequence of Steroidogenic factor 1 (Homo sapiens) (Q13285 whole entry, looked up, the tested form may be a part): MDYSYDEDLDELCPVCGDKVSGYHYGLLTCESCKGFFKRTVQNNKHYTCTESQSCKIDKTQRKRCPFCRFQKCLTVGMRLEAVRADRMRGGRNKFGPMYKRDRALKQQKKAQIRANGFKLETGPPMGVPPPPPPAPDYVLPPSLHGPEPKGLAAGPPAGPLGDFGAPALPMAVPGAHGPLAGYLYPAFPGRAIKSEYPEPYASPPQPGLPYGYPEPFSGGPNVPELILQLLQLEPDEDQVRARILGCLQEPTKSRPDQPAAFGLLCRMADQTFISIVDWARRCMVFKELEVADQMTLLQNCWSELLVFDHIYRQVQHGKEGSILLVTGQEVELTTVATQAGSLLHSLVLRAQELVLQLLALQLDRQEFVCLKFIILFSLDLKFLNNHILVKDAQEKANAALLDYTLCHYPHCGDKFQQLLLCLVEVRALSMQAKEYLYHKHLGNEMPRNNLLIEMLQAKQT
# Sequence of Nuclear receptor subfamily 5 group A member 2 (Homo sapiens) (O00482 whole entry, looked up): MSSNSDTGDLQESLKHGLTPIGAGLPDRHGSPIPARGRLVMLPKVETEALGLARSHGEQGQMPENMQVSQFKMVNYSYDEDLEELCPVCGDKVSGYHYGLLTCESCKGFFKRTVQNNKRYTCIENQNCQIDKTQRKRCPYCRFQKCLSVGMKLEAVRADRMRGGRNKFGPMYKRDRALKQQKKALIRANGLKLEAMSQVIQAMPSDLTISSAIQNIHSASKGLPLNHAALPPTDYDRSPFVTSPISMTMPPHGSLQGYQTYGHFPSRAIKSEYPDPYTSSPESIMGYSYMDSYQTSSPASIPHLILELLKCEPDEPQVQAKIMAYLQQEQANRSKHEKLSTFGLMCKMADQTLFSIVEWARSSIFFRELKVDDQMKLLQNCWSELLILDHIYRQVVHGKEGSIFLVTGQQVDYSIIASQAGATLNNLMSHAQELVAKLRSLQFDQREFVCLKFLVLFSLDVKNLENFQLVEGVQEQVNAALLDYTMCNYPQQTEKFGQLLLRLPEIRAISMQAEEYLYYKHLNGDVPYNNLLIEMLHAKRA
smiles,measurement,setting,value
Cc1cc(C)c(NC(=O)COC(=O)c2cccc3c2C(=O)c2ccccc2C3=O)c(C)c1,inhibition,[1],42.1% (active)
COc1cc(OC)cc(C(=O)Oc2ccc(/C=N/Nc3nc4ccccc4s3)cc2OC)c1,inhibition,[1],24.3%
Oc1c(Br)cc(Br)c(/C=N/n2c(-c3ccccc3)n[nH]c2=S)c1Br,inhibition,[1],45.5% (active)
Cc1ccc(Nc2cc(C)c3c(O)cccc3n2)cc1C,inhibition,[1],26.7% (active)
Cc1cc2nc3c(=O)n(CCc4ccccc4)c(=O)[nH]c3nc2cc1N,inhibition,[1],44.2% (active)
O=c1cc(N2CCCCC2)c(-c2ccccc2)nn1Cc1c(Cl)cccc1Cl,inhibition,[1],25.3%
COc1ccc(Nc2nc(-c3cccnc3)nc3ccccc23)cn1,inhibition,[2],90.3% (active)
same,inhibition,[3],114% (active)
same,inhibition,[4],28.2% (active)
same,inhibition,[5],43.9% (active)
same,inhibition,[6],53.2% (active)
same,inhibition,[7],-10.3%
C=C1c2c(Cl)ccc(O)c2C(O)=C2C(=O)[C@]3(O)C(O)=C(C(N)=O)C(=O)[C@@H](N(C)C)[C@@H]3[C@@H](O)C12 (stereo not given in full),inhibition,[2],37.7% (active)
same,inhibition,[3],79% (active)
same,inhibition,[8],102% (active)
same,inhibition,[9],101% (active)
same,inhibition,[10],104% (active)
same,inhibition,[11],102% (active)
same,inhibition,[12],105% (active)
same,inhibition,[13],104% (active)
same,inhibition,[14],-9.22%
same,inhibition,[15],20.7% (active)
COc1ccc2[nH]c(O)c(N=NC(=O)c3ccc(NS(=O)(=O)c4cccs4)cc3)c2c1,inhibition,[1],19.4%
O=c1nc(/C=C/c2cc([N+](=O)[O-])ccc2Cl)cc(C(F)(F)F)[nH]1,inhibition,[1],25.3%
N#Cc1cc2ccccc2nc1SCC(=O)Nc1ccccc1N1CCOCC1,inhibition,[1],20.3%
N#CCN(CC#N)C(=O)C1c2ccccc2Oc2ccccc21,inhibition,[1],0.3%
O=C1NC(=S)/C(=C\c2ccc(-c3ccccc3Cl)o2)S1,inhibition,[1],33.2% (active)
COc1ccccc1-c1sc2ccccc2c1-c1ccc(C(C)=O)cc1,inhibition,[1],-9.37%
CCOc1ccc(NC(=S)Nc2ccc3nsnc3c2)cc1,inhibition,[1],24.1%
Cc1[nH]n(-c2ccccc2)c(=O)c1N=Nc1c(O)cc(S(=O)(=O)N(C)C)c2ccccc12,inhibition,[1],74.3% (active)
CC1(C)CC(=O)C2=C(C1)N1C(=C(C#N)C2c2ccc(Cl)cc2)N=C(N)c2ccccc21 (stereo not given),inhibition,[1],44% (active)
O=C(O)c1ccccc1Nc1cccc(OCc2ccc3ccccc3n2)c1,inhibition,[1],20%
O=C1c2ccccc2-c2onc3ccc(NCc4ccco4)c1c23,inhibition,[1],84.5% (active)
Cc1ccc(O)c(N=CC2=C(O)c3ccccc3C2=O)c1,inhibition,[1],27.3% (active)
Cc1cccc(NC(=O)CN2C(=O)S/C(=C\c3ccc(O)c([N+](=O)[O-])c3)C2=O)c1,inhibition,[1],24.7%
CCOc1ccc(N=C/C=C/c2ccccc2)c(O)c1,inhibition,[1],9.57%
CC1=NN(c2ccc(C)c(C)c2)C(=O)C1C(c1cccc(O)c1)C1C(=O)N(c2ccc(C)c(C)c2)N=C1C (stereo not given),inhibition,[1],15.3%
CCOc1ccc(/C=C2\SC(=S)N(C(C(=O)O)c3ccccc3)C2=O)cc1OC (stereo not given),inhibition,[1],43.8% (active)
O=c1ccc2cc3c([nH]c4ccc(Br)cc43)oc-2c1O,inhibition,[1],-63.1%
CCCCCCC(=O)Nc1nc(C)c(-c2csc(Nc3cc(OC)ccc3OC)n2)s1,inhibition,[1],65% (active)
CC1=NN(c2ccccc2)C(=O)/C1=C/c1c(O)n(-c2ccc(F)cc2)[nH]c1=O,inhibition,[1],52.1% (active)
COc1ccc(OC)c(-c2c3cc(O)c(=O)cc-3oc3cc(O)c(O)cc23)c1,inhibition,[1],169% (active)
COc1cc(/C=C2\CCC/C(=C\c3ccc(O)c(OC)c3)C2=O)ccc1O,inhibition,[1],39.5% (active)
CC(=O)Oc1ccc2c(c1)Oc1cc(OC(C)=O)ccc1C21OC(=O)c2ccccc21,inhibition,[1],148% (active)
Cc1ccc(S(=O)(=O)c2nnn3c2nc(N2CCOCC2)c2ccccc23)c(C)c1,inhibition,[1],21.9%
C/C(=N/Nc1ccnc2cc(Cl)ccc12)c1ccc(O)cc1,inhibition,[1],10.9%
CC(C)c1ccc2[nH]c(O)c(N=NC(=O)c3ccc(CSc4nncn4C)cc3)c2c1,inhibition,[1],104% (active)
COc1ccc(Nc2cnn(-c3nc4ccccc4s3)c(=O)c2Cl)cc1,inhibition,[1],37.3% (active)
O=C(Nc1ccc(N2CCOCC2)cc1)Nc1ccc2nc(-c3ccco3)c(-c3ccco3)nc2c1,inhibition,[1],39.5% (active)
Cc1cccc(NC(=S)N/N=C/c2c[nH]c3ccccc23)c1,inhibition,[1],33.3% (active)
COc1ccc2noc3c2c1C(=O)c1ccccc1-3,inhibition,[1],22.2%
COc1ccccc1N1CCN(C(=O)C2CCN(S(=O)(=O)c3ccc(C)cc3)CC2)CC1,inhibition,[1],15.3%
CCc1ccc2nc3sc(C(=O)Nc4nnc(CC)s4)c(N)c3cc2c1,inhibition,[1],57.6% (active)
Cc1nn(-c2ccccc2)c(Cl)c1/C=N/Nc1ccc(S(=O)(=O)Nc2ccccc2C(=O)O)cc1[N+](=O)[O-],inhibition,[1],22.1%
COC(=O)c1ccc(NC(=O)Nc2ccc(OC)cc2)cc1,inhibition,[1],23.2%
CCCCCCC(=O)N1CCC(c2nc3c(nnn3Cc3ccccc3Cl)c(=O)[nH]2)CC1,inhibition,[1],21.9%
c1ccc2c(c1)OCCc1c-2[nH]c2ccccc12,inhibition,[1],21.9%
C/C(=N/NC(=O)c1cc2ccccc2cc1O)C1C(=O)c2ccccc2C1=O,inhibition,[1],68.6% (active)
COc1ccc(/C=N\NC(=O)c2cc(O)c(O)c(O)c2)cc1COc1ccc(C(=O)OCC(C)C)cc1,inhibition,[1],-24.1%
O=C(NCCC1=CCCCC1)C1CCN(S(=O)(=O)c2cccs2)CC1,inhibition,[1],25.6%
O=C1CN(C(=O)c2ccccc2F)C(c2ccccc2)c2cc(F)ccc2N1 (stereo not given),inhibition,[1],16.4%
Nc1ccc2nc3c(=O)n(CCc4ccccc4)c(=O)[nH]c3nc2c1,inhibition,[1],51.2% (active)
Cc1cc(SCC(=O)N/N=C/c2ccc(O)c(O)c2O)c(C)cc1Br,inhibition,[1],-9.75%
CSc1ccc(C2Nc3cccc4cccc(c34)N2)cc1,inhibition,[1],36.5% (active)
O=C(N/N=C/c1c(O)ccc2ccccc12)Nc1ccccc1,inhibition,[1],35.5% (active)
CCOC(=O)Cc1csc(NC(=O)c2sc3nc4ccc(C)cc4cc3c2N)n1,inhibition,[1],21%
COc1cc2c(cc1NC(=O)Nc1cccc(C)c1)oc1ccccc12,inhibition,[1],12.2%
Cc1cccc(OCCn2cc(/C=N/NC(=O)c3ccncc3)c3ccccc32)c1,inhibition,[1],2.22%
Nc1[nH]n(-c2ccccc2)c(=O)c1N=Nc1ccc2ncsc2c1,inhibition,[1],31.1% (active)
COc1ccc2c(Cl)c(C(=O)N/N=C/c3c(C)[nH]c4ccccc34)sc2c1,inhibition,[1],18.5%
CCCOc1ccc([C@@H]2C3CN(C(=O)OCC)CC=C3C(C#N)=C(N)C2(C#N)C#N)cc1OC (stereo not given in full),inhibition,[1],53.6% (active)
Cc1[nH]c2ccccc2c1/C=N/NC(=O)c1cc(-c2ccncc2)nc2ccccc12,inhibition,[1],23%
CC(=O)NC(c1cccs1)c1cc([N+](=O)[O-])c2cccnc2c1O (stereo not given),inhibition,[1],12%
Cc1[nH]c(N=Nc2ccccc2)nc1N=Nc1ccccc1,inhibition,[1],55.2% (active)
CN(C)S(=O)(=O)c1cccc(NC(=S)NNC(=O)c2cc3ccccc3cc2O)c1,inhibition,[1],-1.97%
CCCCCCCCCCCCCCCC[n+]1ccc(/C=N/O)cc1,inhibition,[1],60.4% (active)
Cc1ccc(-c2nc(Nc3ccccc3)n[nH]2)cc1,inhibition,[1],48.5% (active)
Cc1cccc(NC(=O)COC(=O)c2cccc3c2C(=O)c2ccccc2C3=O)c1C,inhibition,[1],37.5% (active)
CC(C)Oc1ccc(CCC(=O)N/N=C/c2ccc3c(c2)OCO3)cc1,inhibition,[1],4.01%
Cc1c(O)ccc(/C=N/Nc2nc(-c3cccnc3)nc3ccccc23)c1O,inhibition,[1],48.8% (active)
CC(=O)Nc1ccc(Nc2c3c4c(cccc4n(C)c2=O)C(=O)c2ccccc2-3)cc1,inhibition,[1],31.5% (active)
O=C1Nc2ccc(Br)cc2C12NNc1ccccc1O2 (stereo not given),inhibition,[1],38.5% (active)
N#CC1=C(N)C(C#N)(C#N)C(c2cccnc2)C2CN(C(=O)OCc3ccccc3)CC=C12 (stereo not given),inhibition,[1],35.5% (active)
CCn1c(CSc2nnc(-c3cccnc3)n2-c2ccccc2C)nc2cc(C(=O)O)ccc21,inhibition,[1],82% (active)
Cc1onc(NC(=O)NC(=O)c2c(Cl)cccc2Cl)c1Br,inhibition,[1],17.4%
Cc1[nH]c2c(C)cccc2c1CCNC(=O)c1ccc2c(c1[N+](=O)[O-])C(=O)c1ccccc1C2=O,inhibition,[1],75.1% (active)
Oc1c(Br)cc(C=Nc2ccc3nc(-c4ccccc4)[nH]c3c2)c(O)c1Br,inhibition,[1],5.82%
N#Cc1c(N)nc2c3c(sc(=N)c2c1N)NC(=O)CC3c1c(F)cccc1Cl (stereo not given),inhibition,[1],38.2% (active)
COc1cc(/C=N/NC(=O)[C@H](Cc2c[nH]c3ccccc23)NC(=O)OCC(C)C)cc([N+](=O)[O-])c1O,inhibition,[1],35.9% (active)
COC(=O)N1C(=O)[C@](c2ccccc2)(C(C)C)N1C(=O)OC,inhibition,[1],23.3%
O=C(N/N=C/c1cc(Cl)c(O)c(Cl)c1)c1cc2c(ccc3ccccc32)o1,inhibition,[1],38.5% (active)
Oc1ccc(C2Nc3cccc4cccc(c34)N2)c(O)c1,inhibition,[1],21.4%
CCC(C)Nc1nc(N)c([N+](=O)[O-])c(Nc2cc(OC)ccc2OC)n1 (stereo not given),inhibition,[1],34.5% (active)
CCCCC(=O)NC(c1ccccc1Cl)c1c(O)ccc2ccccc12 (stereo not given),inhibition,[1],32.1% (active)
Brc1ccc(-c2ccc(C3Nc4cccc5cccc(c45)N3)o2)cc1,inhibition,[1],24.1%
COc1ccccc1NC(=O)CCC(=O)Nc1nnc(C(F)(F)F)s1,inhibition,[1],4.64%
CCCCN(CC)CCCNC(=O)c1cn(CC)c2ccc(S(=O)(=O)N3CCc4ccccc4C3)cc2c1=O,inhibition,[1],59.1% (active)
O=C(NNc1c2ccccc2nc2ccccc12)c1cccc(O)c1,inhibition,[1],36% (active)
COc1ccc(N=Nc2nc3cc(Br)c(Br)cc3n2C)c(OC)c1,inhibition,[1],50.6% (active)
c1ccc2sc(Nc3nc4cc5c(cc4s3)OCO5)nc2c1,inhibition,[1],49.7% (active)
